Measurements from PubChem BioAssay (NCATS).
Records with an inconclusive call do not appear. Activity calls are given as the source filed them. The call rests on the fitted dose curve; in most records, active means well fitted curve in either direction with a large enough effect (not every such curve was filed as active); inconclusive means small, poorly fitted or top-dose-only effect, or another doubt; inactive means flat fitted curve, though single readings scatter.

assay: NFAT Signaling Pathway (AID 444); conditions: Jurkat NFAT-bla M1, carbachol, beta-lactamase ratio, 5 h; at 17.2 µM (top of the series) unless noted;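 further: carbachol stimulus at about its EC50 of 1 µM final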
How it was run: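 Jurkat cells with NFAT-driven β-lactamase reporter and co-expressed M1 receptor, stimulated with carbachol (final 1 uM, ~EC50), compound titration, 5 h at 37 °C. CCF4 loaded 1 h at RT; 460/530 nm ratio gave %activity and AC50.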
On the % scale 0 is the no-effect control and ±100 the full control effect.

Activity change, negative = inhibition, inactive:
O=C(O)CC(NCc1ccco1)C(=O)OCCc1ccccc1 (stereo not given) 5.37%
CN1CCN(/C=N/c2sc3c(c2C#N)CCCCC3)CC1 11.9%
O=C(CN1C(=O)c2ccccc2S1(=O)=O)c1ccccc1 -11.7%
CCOC(=O)CC(=O)CSc1nc2c(cc1C#N)CCCCCC2 2.93%
Cc1cc(=O)oc(C)c1C(=O)NCC(C)C -1.32%
O=S1CCCSC1c1cccnc1 (stereo not given) 9.76%
Cn1c(=O)c2c(nc(NCCCO)n2Cc2cccc(C(F)(F)F)c2)n(C)c1=O 7.97%
Cc1cc2c(c(=O)n1Cc1cccnc1)C(c1ccccc1)C(C#N)=C(N)O2 (stereo not given) 3.75%
CCOC(=O)c1[nH]c2cc3c(cc2c1NC(=O)CN1CC(C)CC(C)C1)OCO3 (stereo not given) -21%
CC(=O)NC1(C(F)(F)F)C(=O)Nc2c1c(=O)n(C)c(=O)n2C (stereo not given) 7.97%
O=C(Cc1ccc(Cl)cc1)Nc1cccc(-c2nnc(-c3ccco3)o2)c1 11.3%
Cc1cc(=O)oc2cc(OCC(=O)NCc3cccnc3)ccc12 -8.13%
Clc1ccc(-c2cn3c(n2)CCC3)cc1 -26.9%
CCNC(=O)N(C(=O)NCC)n1c(C)nnc1C -11.9%
COC(=O)c1ccc(=O)n(Cc2ccco2)c1 -1.77%
CCCOc1ccc(N2C(=O)CC(N(Cc3ccc(S(N)(=O)=O)cc3)C(=O)CC)C2=O)cc1 (stereo not given) 20.1%
OCCOCCNc1ncnc2c1cnn2-c1ccc(Cl)cc1 0.366%
Cn1c(=O)[nH]c(=O)c2c1nc(N1CCN(c3cccc(Cl)c3)CC1)n2CCCc1ccccc1 -11.9%
COc1cc(C2CC(C(F)(F)F)n3ncc(C(=O)O)c3N2)cc(OC)c1OC (stereo not given) -3.76%
C=CCN=C(NC#N)SCCc1ccccc1 7.9%
CCOC(=O)C1CSc2[nH]c(=O)sc2C1c1ccccc1 (stereo not given) -1.24%
Cn1c(=O)n(Cc2ccccc2)c(=O)c2c1nc(NCC1CCCO1)n2Cc1ccccc1 (stereo not given) -16.1%
Cc1c(C(Nc2ccccn2)c2ccccc2)c(=O)n(-c2ccccc2)n1C (stereo not given) 2.74%
O=C(c1ccco1)N1CCN(c2ncnc3c2[nH]c2ccccc23)CC1 11%
Cc1ccc2cc(CNC(C)(C)C)c(=O)[nH]c2c1 -5.21%
CN=c1sc2ccccc2n1CC(O)COCc1ccco1 (stereo not given) 1.06%
COC(=O)C1C(=O)NCC1c1ccccc1 (stereo not given) -1.78%
C=CCOC(=O)C1=C(C)NC(SCC(=O)Nc2ccc(C)c(Cl)c2)=C(C#N)C1c1ccco1 (stereo not given) 7.32%
CC(O)CNc1nc2c(c(=O)n(C)c(=O)n2C)n1Cc1cccc(C(F)(F)F)c1 (stereo not given) 4.56%
CC(NC(=O)OCc1ccccc1)C(=O)OCN1C(=O)c2ccccc2C1=O (stereo not given) -16.6%
CC(=O)N1CC=C2C(C#N)=C(N)C(C#N)(C#N)[C@H](c3ccoc3)[C@H]2C1 -12.2%
CC/C(C)=C1\SC(N2CCN(C(C)=O)CC2)=NC1=O 5.99%
CCOc1ccc(C2C(C(=O)c3ccc(C)o3)=C(O)C(=O)N2CCN2CCOCC2)cc1OC (stereo not given) 4.63%
CN(C)CC(O)COc1ccc(-c2ccc(C#N)cc2)cc1 (stereo not given) 11.2%
Cc1c(-c2cccs2)[n+](=O)c2c(n1[O-])CCCC2 -0.25%
Cc1nccn1-c1cc(C(C)C)c(C#N)c2nc3ccccc3n12 -0.783%
CCc1nnc(NC(=O)c2c(O)c3c([nH]c2=O)CCCC3)s1 15.9%
CCCCCCOc1ccc(N2C(=O)CC(N3CCN(C(=O)c4ccco4)CC3)C2=O)cc1 (stereo not given) 13.8%
Cc1ccc(OCC(=O)NCC(=O)n2nc(C)cc2C)cc1 -11.6%
O=c1c(-c2ccc(Cl)cc2)[n+]([O-])c2ccccc2n1O -15.3%

assay: Stat Signaling Pathway (AID 446); conditions: ME-180 (cervical carcinoma) SIE beta-lactamase reporter, IL-6 stimulated, 5 h; at 17.2 µM (top of the series) unless noted;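 further: ME-180 cervical cancer cells given 40 pM IL-6 alongside compound; SIE-controlled beta-lactamase reporter measured as 460/530 nm FRET emission ratio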
How it was run: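 Emission at 460 and 530 nm (excitation 405 nm) reports SIE-controlled beta-lactamase in ME-180 cells. Cells received compound with 40 pM IL-6 for 5 hrs at 37 C; data scaled between 300 pM IL-6 and 125 nM JAK-inhibitor controls.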

activity, negative = inhibition, inactive:
O=C(O)CC(NCc1ccco1)C(=O)OCCc1ccccc1 (stereo not given) 0.0661%
CN1CCN(/C=N/c2sc3c(c2C#N)CCCCC3)CC1 -3.82%
O=C(CN1C(=O)c2ccccc2S1(=O)=O)c1ccccc1 3.52%
CCOC(=O)CC(=O)CSc1nc2c(cc1C#N)CCCCCC2 -11.8%
Cc1cc(=O)oc(C)c1C(=O)NCC(C)C 8.66%
O=S1CCCSC1c1cccnc1 (stereo not given) 2.7%
Cn1c(=O)c2c(nc(NCCCO)n2Cc2cccc(C(F)(F)F)c2)n(C)c1=O -3.72%
Cc1cc2c(c(=O)n1Cc1cccnc1)C(c1ccccc1)C(C#N)=C(N)O2 (stereo not given) -17%
CCOC(=O)c1[nH]c2cc3c(cc2c1NC(=O)CN1CC(C)CC(C)C1)OCO3 (stereo not given) -2.27%
CC(=O)NC1(C(F)(F)F)C(=O)Nc2c1c(=O)n(C)c(=O)n2C (stereo not given) 0.854%
O=C(Cc1ccc(Cl)cc1)Nc1cccc(-c2nnc(-c3ccco3)o2)c1 -1.67%
Cc1cc(=O)oc2cc(OCC(=O)NCc3cccnc3)ccc12 -2.73%
Clc1ccc(-c2cn3c(n2)CCC3)cc1 7.31%
CCNC(=O)N(C(=O)NCC)n1c(C)nnc1C 12.4%
COC(=O)c1ccc(=O)n(Cc2ccco2)c1 -2.94%
CCCOc1ccc(N2C(=O)CC(N(Cc3ccc(S(N)(=O)=O)cc3)C(=O)CC)C2=O)cc1 (stereo not given) 11.7%
OCCOCCNc1ncnc2c1cnn2-c1ccc(Cl)cc1 4.43%
Cn1c(=O)[nH]c(=O)c2c1nc(N1CCN(c3cccc(Cl)c3)CC1)n2CCCc1ccccc1 6.95%
COc1cc(C2CC(C(F)(F)F)n3ncc(C(=O)O)c3N2)cc(OC)c1OC (stereo not given) 7.46%
C=CCN=C(NC#N)SCCc1ccccc1 5.61%
CCOC(=O)C1CSc2[nH]c(=O)sc2C1c1ccccc1 (stereo not given) -1.01%
Cn1c(=O)n(Cc2ccccc2)c(=O)c2c1nc(NCC1CCCO1)n2Cc1ccccc1 (stereo not given) -15.3%
Cc1c(C(Nc2ccccn2)c2ccccc2)c(=O)n(-c2ccccc2)n1C (stereo not given) 8.77%
O=C(c1ccco1)N1CCN(c2ncnc3c2[nH]c2ccccc23)CC1 -16.9%
Cc1ccc2cc(CNC(C)(C)C)c(=O)[nH]c2c1 -2.54%
CN=c1sc2ccccc2n1CC(O)COCc1ccco1 (stereo not given) -2.56%
COC(=O)C1C(=O)NCC1c1ccccc1 (stereo not given) 7.06%
C=CCOC(=O)C1=C(C)NC(SCC(=O)Nc2ccc(C)c(Cl)c2)=C(C#N)C1c1ccco1 (stereo not given) 6.22%
CC(O)CNc1nc2c(c(=O)n(C)c(=O)n2C)n1Cc1cccc(C(F)(F)F)c1 (stereo not given) -0.279%
CC(NC(=O)OCc1ccccc1)C(=O)OCN1C(=O)c2ccccc2C1=O (stereo not given) 13.6%
CC(=O)N1CC=C2C(C#N)=C(N)C(C#N)(C#N)[C@H](c3ccoc3)[C@H]2C1 10.5%
CC/C(C)=C1\SC(N2CCN(C(C)=O)CC2)=NC1=O 8.03%
CCOc1ccc(C2C(C(=O)c3ccc(C)o3)=C(O)C(=O)N2CCN2CCOCC2)cc1OC (stereo not given) 0.944%
CN(C)CC(O)COc1ccc(-c2ccc(C#N)cc2)cc1 (stereo not given) 2.27%
Cc1c(-c2cccs2)[n+](=O)c2c(n1[O-])CCCC2 6.22%
Cc1nccn1-c1cc(C(C)C)c(C#N)c2nc3ccccc3n12 -0.277%
CCc1nnc(NC(=O)c2c(O)c3c([nH]c2=O)CCCC3)s1 4.12%
CCCCCCOc1ccc(N2C(=O)CC(N3CCN(C(=O)c4ccco4)CC3)C2=O)cc1 (stereo not given) -13.2%
Cc1ccc(OCC(=O)NCC(=O)n2nc(C)cc2C)cc1 -3.12%
O=c1c(-c2ccc(Cl)cc2)[n+]([O-])c2ccccc2n1O -2.31%
